Compound activity (PubChem BioAssay)
A selection: hits, their analogues and other compounds. The true share with any hit is near 2%.
ID4 binder – binds human ID4 protein on microarray | P47928 | calls only | 1.2% of 31,000 active | small molecule microarray, Flag-ID4 binding, fluorescence F/B; call rule not given here;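 note: a binder raises fluorescence above local background on the spot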
p53 PUMA act – mutant p53 pathway reactivation; SW480 PUMA-promoter luciferase; activation, % at 9.98 µM; 1.5% of 28,000 active; AID 624151; in the data active = activation above about 52%; inconclusive = no clear call, values can overlap the other calls
STK33 inh – human STK33 kinase inhibition. Q9BYT3. ADP-Glo luminescence, MBP substrate. inhibition, % at 12.5 µM. 0.44% of 27,000 active; in the data active = inhibition above about 20%; inconclusive = no clear call, values can overlap the other calls
Target sequence (Q9BYT3 whole entry, looked up): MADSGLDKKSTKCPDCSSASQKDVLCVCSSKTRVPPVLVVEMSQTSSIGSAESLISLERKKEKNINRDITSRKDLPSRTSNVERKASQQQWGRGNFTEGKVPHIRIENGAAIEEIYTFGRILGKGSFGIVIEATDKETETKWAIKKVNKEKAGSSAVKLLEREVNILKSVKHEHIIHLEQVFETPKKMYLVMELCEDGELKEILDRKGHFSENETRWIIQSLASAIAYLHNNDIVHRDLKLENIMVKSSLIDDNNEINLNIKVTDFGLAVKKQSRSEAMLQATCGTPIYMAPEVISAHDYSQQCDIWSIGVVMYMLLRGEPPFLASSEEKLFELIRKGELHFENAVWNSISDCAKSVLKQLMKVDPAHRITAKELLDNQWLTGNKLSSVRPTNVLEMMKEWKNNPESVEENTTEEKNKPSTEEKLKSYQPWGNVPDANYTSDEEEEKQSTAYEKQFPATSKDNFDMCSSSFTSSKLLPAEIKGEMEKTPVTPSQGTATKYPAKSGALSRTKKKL
Hits are given with their value; n = inactive; u = inconclusive; x = no result shown; + = active, no number.

SMILES	ID4 binder	p53 PUMA act	STK33 inh
O=C(CCCN1C(=O)c2ccccc2C1=O)Nc1cccc(Cl)c1Cl	n	n	n
CC(=O)Nc1ccc(OCC(O)CNC2CCCC2)cc1 (stereo unspecified)	n	n	n
OCCCNc1ncnc2scc(-c3ccccc3)c12	n	n	n
C[C@@H]1O[C@@H](OC[C@H]2O[C@@H](OCc3ccccc3)[C@H](O)[C@@H](O)[C@@H]2O)[C@H](O)[C@H](O)[C@H]1O	x	n	n
CC(C)=CCC1C(=O)C(=O)c2ccccc2C1=O (stereo unspecified)	x	x	n
COC(CN1C(=O)C2C3C=CC(C3)C2C1=O)OC (stereo unspecified)	n	n	x
COc1ccc(OC)c(NC(=O)COc2ccc(C(C)(C)C)cc2)c1	n	63.6	n
COc1cccc(OCc2nc(-c3ccccc3)no2)c1	n	112.2	n
Cc1ccc(NC(=O)CSc2nnc(-c3ccncc3)n2C)c(Br)c1	n	n	n
COc1cc(OC)nc(NC(=O)CSc2nc3ccccc3o2)n1	n	n	n
Cc1ccc(N2C(=O)/C(=C/C=C/c3ccccc3)SC2=S)cc1	x	x	n
C[C@@H]1CN([C@@H](C)CO)C(=O)c2cc(NC(=O)CCCN(C)C)ccc2O[C@@H]1CN(C)C(=O)Nc1cccc2ccccc12	n	n	x
O=C(O)COc1ccc(NC(=O)c2cccc(I)c2)cc1	n	n	n
Cc1c(NC(=O)CN(c2cccc(F)c2)S(C)(=O)=O)c(=O)n(-c2ccccc2)n1C	n	n	n
COC(=O)c1ccc(COc2ccc3c(c2)oc(=O)c2cc(OC)ccc23)o1	n	n	n
COc1cc(OC)c2c(=O)cc(-c3ccccc3)oc2c1	x	x	n
Cc1nnc(SCC(=O)Nc2ccccc2C(F)(F)F)n1-c1ccc(Cl)cc1	n	n	n
CC(=O)c1cccc(NC(=O)NCc2cc(C)n(C)n2)c1	n	n	n
O=C(Nc1sc2c(c1C(=O)NCc1cccnc1)CCCC2)c1ccco1	n	n	n
CC(=O)c1ccc(NC(=O)CSc2nnc(C34CC5CC(CC(C5)C3)C4)n2C)cc1	n	n	n
O=C(O)C(O)Cc1c[nH]c2ccccc12 (stereo unspecified)	n	n	x
CCOc1nc(NCCO)nc(Nc2ccc(OC)cc2OC)n1	n	n	n
O=C(/C=C/c1ccc(O)cc1)CC(=O)/C=C/c1ccc(O)cc1	x	n	120.0
CC(=O)Nc1ccc(OCC(O)CNC(C)C)cc1 (stereo unspecified)	+	n	n
CCOC(=O)c1c(NC(=S)N(C)Cc2c(C)nn(C)c2C)sc2c1CCCCCC2	+	n	n
SMILES	ID4 binder	p53 PUMA act	STK33 inh
CCOc1ccc(NC(=O)CSc2nc3ccccc3o2)cc1	n	n	n
COc1ccc(NC(=O)CSc2nc(C)cc(=O)[nH]2)c(OC)c1	n	n	n
COc1ccc(C(=O)Nc2sc3c(c2C(N)=O)CCCC3)cc1OC	n	76.0	x
COc1ccc(Cl)cc1NC(=O)COc1ccc([N+](=O)[O-])cc1	n	n	n
C[C@@H]1CN([C@@H](C)CO)C(=O)c2cc(NC(=O)CCCN(C)C)ccc2O[C@@H](C)CCCCO[C@@H]1CN(C)S(=O)(=O)c1cn(C)cn1	+	n	x
CC1=CCC(C(=O)O)C(C(=O)Nc2ccccc2NC(=O)c2ccc(C(F)(F)F)cc2)C1 (stereo unspecified)	n	108	n
COc1ccc(-c2cc(=O)c3c(OC)cc(OC)cc3o2)cc1	x	x	n
Cc1ccc(NC(=O)C2CC(=O)n3cnnc3N2)cc1 (stereo unspecified)	n	n	n
NC(=O)CCCc1c[nH]c2ccccc12	n	79	n
COc1ccc2c(=O)c(-c3ccc(OC)c(OC)c3)coc2c1	n	124	x
Cc1ccc(O)c(NC(=O)c2nc3ncccn3n2)c1	n	58	n
OCCCn1c(-c2ccc(Cl)cc2)cn2c3ccccc3nc12	+	n	n
Cc1ccc(-c2cc(C(=O)NCc3ccccn3)no2)cc1	n	n	n
Cc1ccc(NC(=O)CC2NC3CCCCC3NC2=O)cc1Cl (stereo unspecified)	n	n	n
CCOC(=O)c1c(NC(=O)C2CC(c3ccccc3O)=NO2)sc2c1CCCC2 (stereo unspecified)	n	n	n
CCCCC/C=C\C/C=C\CCCCCCCC(=O)OC(CO)COP(=O)(O)OCC[N+](C)(C)C (stereo unspecified)	x	x	n
C[C@]12CCC3C(CC[C@@H]4C[C@H](O)CC[C@]34C)C1CC[C@]2(O)C(=O)CO (stereo partly specified)	x	n	n
COc1c2c(cc3oc(=O)ccc13)OC(C)(C)C=C2	n	x	n
CC1=CCC(C(=O)O)C(C(=O)Nc2ccc(OC(F)(F)F)cc2)C1 (stereo unspecified)	n	n	n
Cc1cccc(NC(=O)C(C)N(c2ccc(Oc3ccccc3)cc2)S(C)(=O)=O)c1 (stereo unspecified)	n	n	n
CNC[C@H]1Oc2ncc(C#Cc3cccc(OC)c3)cc2C(=O)N([C@@H](C)CO)C[C@H]1C	n	n	x
OC(COc1ccccc1Cl)Cn1cnc2ccccc21 (stereo unspecified)	n	110.5	n
CNC[C@@H]1Oc2ncc(C#Cc3ccc(OC)c(OC)c3)cc2C(=O)N([C@H](C)CO)C[C@@H]1C	+	n	n
OCc1nc2ccccc2n1CC(O)Cn1ccc2ccccc21 (stereo unspecified)	n	n	n
CC12CCC3c4ccc(O)cc4CC(CCCCCCCCCS(=O)CCCC(F)(F)C(F)(F)F)C3C1CCC2O (stereo unspecified)	n	n	x
SMILES	ID4 binder	p53 PUMA act	STK33 inh
COc1ccc(C2CC(=O)c3ccc(OC)cc3O2)cc1 (stereo unspecified)	n	97.2	n
Cc1[nH]c2ccccc2c1C(=O)CCC(=O)O	+	n	n
O=C1C(c2c(O)[nH]c3ccccc23)=Nc2ccccc21	n	n	24.6
COc1ccccc1C(=O)CC(=O)C(=O)Nc1sc2c(c1C#N)CCC2	n	n	x
COc1ccc(-c2cc(C(F)(F)F)nc(SCC(=O)Nc3ccc(C)cc3)n2)cc1	n	n	n
COc1ccc2[nH]c3c(OC)ncnc3c2c1	n	81	x
Cn1c(SCc2nc(-c3cccs3)no2)nnc1-c1ccccc1	n	n	n
O=C(Nc1ccccc1C(=O)O)c1ncn[nH]1	n	n	n
O=C(COc1ccc(Cl)cc1)Nc1ncccn1	n	74	n
Cc1cc(OCC(=O)Nc2ccccc2[N+](=O)[O-])ccc1Cl	n	86	n
C[C@H]1CN([C@@H](C)CO)C(=O)c2cc(/C=C/c3ccccc3)cnc2O[C@H]1CN(C)C(=O)Nc1ccccc1F	x	n	x
FC(F)(F)Oc1ccc(Nc2n[nH]c(=S)s2)cc1	n	75	x
COc1ccc(NC(=O)C(=O)NCC(=O)Nc2ccc(C)cc2)cc1	n	n	n
COc1ccc(C(=O)n2nc(-c3ccc(Cl)cc3)nc2NCc2ccco2)cc1OC	n	80	n
COC(=O)c1c(NC(=O)COc2ccccc2)sc(C(N)=O)c1C	n	n	n
O=C(Nc1sc2c(c1C(=O)NCc1cccnc1)CCCCC2)c1ccccc1	+	u	n
Cc1ccc(C)c(OCC(=O)Nc2cccc(-c3nnc(-c4ccco4)o3)c2)c1	n	101.7	n
O=C(Nc1cccnc1)c1nc2ncccn2n1	n	n	x
Cc1ccc(NC(=O)CNC(=O)c2ccco2)cc1	n	59	n
